Test in all cases: NCI-60 one-dose screen, 48 h (100 = growth as untreated, 0 = no growth, -100 = all killed)
Holding throughout (settings): 10 µM unless noted

The subject of test [1] is DU-145 prostate.
In test [2] the test system is K-562 leukemia.
Test [3] has as its system MALME-3M melanoma.
Test [4] concerns MDA-MB-231 breast.
Test [5] deals with RXF 393 renal.
For test [6], the system named is SF-268 CNS.
For test [7], the system named is SF-295 CNS.
The subject of test [8] is SF-539 CNS.
Test [9] has as its system UACC-257 melanoma.
The test system of test [10] is M14 melanoma.
Test [11] concerns HCT-15 colon.
The subject of test [12] is HT29 colon.
Test [13] deals with SNB-75 CNS.
Test [14] relates to SNB-19 CNS.
Test [15] concerns U251 CNS.
Test [16] relates to PC-3 prostate.
The test system of test [17] is SK-MEL-5 melanoma.
Test [18] concerns UACC-62 melanoma.
For test [19], the system named is LOX IMVI melanoma.
In test [20] the test system is SK-MEL-28 melanoma.

Molecules are shown by their SMILES. “And” between values parts separate entries of the source, which are not always exact repeats. Identical values can stand only once. About 83,000 compounds went through this panel and 20% of them were active in at least one assay; those are over-represented in the sample as a whole.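 Method: cells in 96-well plates; compound added at one concentration; 48 h incubation; percent growth measured; values under 10 scored active.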 A number with no mark means an inactive call. The source made the active and inactive calls.

For `COc1cc(-c2nc(-c3ccccc3)[nH]c2-c2ccnc(NCCCNS(=O)(=O)c3ccc(C(F)(F)F)cc3)n2)ccc1Cl`, the growth in test [1] is 52.6% and 59.5%; in [2] it was 18% and 23.5%; in test [3], 102% and 62.4%; in [4], 57% and 55.8%; in test [5], 18.5% and 16.3%; in [6], 37.9% and 49%. Moreover, the growth was 13.4% and 22.6% in test [7]; 65.6% and 55.5% in test [8]; 64.2% and 51.2% in test [9]; 18.7% in test [10]; 14.3% and 22.5% in test [11]; 43.9% and 17.9% in test [12]. Besides, the growth was 58.6% and 67.5% in test [13]; 57.1% and 54.1% in test [14]; 40.7% and 39.8% in test [15]; 15.4% and 20.3% in test [16]; 22.4% and 52.3% in [17]; 56% and 44.9% in [18]. Further, the growth is 18.1% and 47.6% in [19]; 63.1% and 44.4% in test [20].
For the compound `COc1ccc(NC2=C(Br)C(=O)C(C)=C(C)C2=O)cc1OC`, the growth is 109% in test [1]; -7.89% (active) in test [2]; 117% in test [3]; 33.3% in test [4]; 104% in test [5]; 95.3% in [6]. Also, the growth is 94.4% in test [7]; 101% in [8]; 96% in test [9]; 104% in test [10]; 97.9% in test [11]; 111% in [12]. For the same compound, the growth in [13] is 77.1%; in [14], 84.9%; in [15] it was 84%; in [16] it was 69.7%; in test [17], 69.7%; in [18] it was 88%. Besides, the results for the growth in test [19] and in [20] were 73.7% and 112%, respectively.
As to `C#C[C@]1(O)CC[C@H]2[C@@H]3CC=C4c5sc(Nc6ncccc6C)nc5CC[C@]4(C)[C@H]3CC[C@@]21C`, the growth in test [1] was 36.8%; in [2], -9.62% (active); in test [3], -19% (active); in test [4] it was 12.8%; in test [5] it was -75.3% (active); in test [6], 7.66% (active). The growth in test [7] was -70% (active); in test [8] it was -56.4% (active); in [9], -35.8% (active); in test [10], -55.9% (active); in test [11], -1.06% (active); in test [12], 25.4%. Moreover, the growth in [13] was -2.92% (active); in test [14] it was 1.7% (active); in test [15], 3.14% (active); in [16], -18.4% (active); in test [17], 5.96% (active); in test [18], -25.9% (active). For the same compound, the growth is -78% (active) in test [19] and -78.7% (active) in test [20].
Take `Cc1ccc(S(=O)(=O)NCCCNc2nccc(-c3[nH]c(-c4ccccc4)nc3-c3ccc(F)c(O)c3)n2)cc1`: the growth in test [1] was 98.6%; in test [2], 30.4%; in test [3], 2.9% (active); in [4], 71.1%; in [5], 97.9%; in test [6], 105%. Further, the growth in test [7] was 94.9%; in [8], 105%; in test [9] it was 23.8%; in test [10], 22.9%; in test [11], 76%; in test [12], 96.2%. For the same compound, the growth in test [13] was 73.9%; in test [14] it was 107%; in [15], 98.2%; in test [16] it was 69.5%; in test [17], 38.6%; in [18], 18.7%. Also, the figures for the growth in test [19] and in test [20] were 73.8% and 38.3%, respectively.
Regarding `Cc1ccc2c(n1)C(=O)C(Cl)=C(Nc1ccc(C(C)C)cc1)C2=O`, the growth is 16.2% in [1]; 0.714% (active) in test [2]; -33.9% (active) in test [3]; -41% (active) in [4]; -93.6% (active) in [5]; 77.1% in test [6]. Further, the growth was 82.8% in [7]; 96.2% in test [8]; -70.3% (active) in test [9]; 25.6% in [10]; -60.1% (active) in test [11]; 102% in test [12]. Besides, the growth was 109% in [13]; 75.4% in [14]; 70.2% in test [15]; 54% in [16]; 37.3% in test [17]; 86.3% in [18]. The values for the growth in test [19] and in test [20] were -66.3% (active) and 6.95% (active), respectively.
Take `COc1cccc(N2CCN(C3=C(Cl)C(=O)c4ncccc4C3=O)CC2)c1`: the growth in [1] was 59.2%; in test [2], 7.16% (active); in [3], 61.6%; in [4], 85.1%; in test [5] it was 64.5%; in [6], 84.1%. Moreover, the growth in test [7] is 110%; in test [8], 93.8%; in test [9], 70.2%; in test [10] it was 81.7%; in test [11], 42.3%; in [12] it was 108%. The growth was 85.1% in [13]; 90.8% in [14]; 90.5% in [15]; 78.7% in [16]; 97.3% in test [17]; 84.3% in test [18]. Besides, the values for the growth in test [19] and in [20] were 28.6% and 105%, respectively.
With `CN1CCN(Cc2ccc(NC(=O)c3cncc(C#Cc4cnc5ccc(N6CCOCC6)nn45)c3)cc2C(F)(F)F)CC1`, the growth in test [1] was -84.7% (active); in [2], -0.943% (active); in test [3], -86.2% (active); in test [4], -56.4% (active); in test [5], -77.9% (active); in test [6], -62.1% (active). Besides, the growth is -84.8% (active) in test [7]; -90.8% (active) in test [8]; -29.5% (active) in test [9]; -74.4% (active) in test [10]; -53.9% (active) in [11]; -71.2% (active) in test [12]. The growth is -46.3% (active) in [13]; -20.3% (active) in test [14]; -92.8% (active) in [15]; -7.08% (active) in test [16]; -95.9% (active) in test [17]; -62.2% (active) in test [18]. The growth in [19] was -93.8% (active); in test [20], -76.4% (active).

Source of the values: PubChem BioAssay (NCI).
